This is part of a sample that, as a whole, favours compounds with a hit. Of some 83,000 tested, about 20% had one in any assay.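 Each cell line was grown in a 96-well plate and treated with one concentration of compound for 48 hours. Values below 10 were considered active.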 Unmarked numbers belong to inactive results. Calls of active or inactive are those of the source.

Results on 40 molecules are retold here after PubChem BioAssay (NCI).

The subject of the assay is MDA-MB-468 breast. The experiment in a line: NCI-60 one-dose screen, 48 h (100 = growth as untreated, 0 = no growth, -100 = all killed). The settings on record: 10 µM unless noted.
Regarding `N#C/C(=C\c1ccc(N2CCCCC2)cc1)C(=O)Nc1sc2c(c1C#N)CCC2`, the growth is 119%.
In the case of `C[C@]12C=CC(=O)C=C1CCC1C2[C@@H](O)C[C@@]2(C)C1CC[C@]2(O)C(=O)COC(=O)CCC(=O)O` (stereo not given in full) it was 115%.
In the case of `COc1cc(OC)c(C2SCC(=O)N2Nc2ncnc3ccccc23)cc1OC` (stereo not given), the growth is 111%.
In the case of `COC(=O)CCc1c(/C=C2\N=C(c3ccc[nH]3)C=C2OC)[nH]c(C)c1C(=O)OCc1ccccc1` it was 28.5%.
On to `CN1CCCc2cc(/C=C3\SC(=S)N(C(Cc4ccc(O)cc4)C(=O)O)C3=O)ccc21` (stereo not given), for which the growth is 93.6%.
As to `c1ccc(Nc2ccccn2)cc1`, the growth was 111%.
In the case of `N#C/C(=C/c1c(O)ccc2ccccc12)C(N)=O` it was 97.3%; in that of `Cc1ncc(C(=O)Nc2ccc(CN3CCN(C)CC3)c(C(F)(F)F)c2)cc1C#Cc1ccc(N)nc1`, 10.9%; in that of `CN(C)c1ccc(/C=C2\Cc3c(F)ccc(Br)c3C2=O)cc1`, -29.4% (active).
In the case of `C=C1c2nc3ccccc3n2C=C(c2cccc(Cl)c2)N1Cc1ccc(OC)cc1` it was 32%; in that of `N#C/C(=C\N1C(=O)/C(=C/c2cccc([N+](=O)[O-])c2)SC1=S)c1nc2ccccc2s1`, 81.7%; in that of `N#Cc1c(-c2ccco2)nc2c(c(-c3ccccc3)nn2-c2ccccc2)c1-c1ccc(O)cc1`, 92.4%.
Consider `CC1=CC[C@@H]2C(C)(C)C(=O)CC[C@@]2(C)[C@@H]1COc1ccc2ccc(=O)oc2c1`, for which the growth was 43.1%.
`O=C(Nc1cc([N+](=O)[O-])c2[nH]c(=O)c3ccccc3c2c1)C(F)(F)F`: the growth was -15.2% (active).
Turning to `Fc1cc(-c2cnc3nonc3n2)c(Cl)cc1Cl`, the growth is 61.8%.
In the case of `CCCC(=O)N1CCCCC1CC` (stereo not given) it was 102%; in that of `CCCN1C(=O)/C(=c2\sc3n(c2=O)C2C(NN=3)N(CC)C(=O)N2CC)c2ccccc21` (stereo not given), 4.78% (active).
In the case of `Cn1cc(-c2nonc2-c2c[nH]c3ccc(F)cc23)c2cccnc21` it was -7.39% (active).
In the case of `CC(C)C1=CC2=C(C=O)C[C@@H]3[C@](C)(CCC[C@@]3(C)C(=O)OCC#CCN3CCCC3)[C@H]2CC1` it was 51.3%.
In the case of `CCCCNC(=O)c1cc(NCc2cc(O)ccc2O)ccc1O`, the growth is 93.6%.
In the case of `CC[C@H]1OC(=O)[C@H](C)[C@@H](O[C@H]2C[C@@](C)(OC)[C@@H](O)[C@H](C)O2)[C@H](C)[C@@H](O[C@@H]2O[C@H](C)C[C@H](N(C)C)[C@H]2O)[C@](C)(O)C[C@H](C)CN(C)[C@H](C)[C@@H](O)[C@]1(C)O` it was 86.7%.
As to `Nc1n[nH]c(-c2cc(Cl)ccc2O)c1-c1ccccc1`, the growth is 83.5%.
Turning to `CC(=O)C1CCCCC1`, the growth is 102%.
On to `Cc1cc(C#Cc2ccccc2)ccc1-n1c(/C=C/c2ccc(F)cc2)nc2ccccc2c1=O`, for which the growth was 49.3%.
With `COC(=O)c1nc(-c2ccccc2)oc1S(=O)(=O)N1CCN(c2ccc(OC)cc2)CC1`, the growth was 22.6%.
With `CSc1cccc(NC(=O)Nc2nc3c(C)cccc3s2)c1`, the growth is 84.6%.
As for `CCOC(=O)C1=C(C)NC(=O)NC1c1cccs1` (stereo not given), the growth is 102%.
In the case of `CCCCCCCCN1C(=O)/C(=c2\sc3n(c2=O)C2C(NN=3)N(CC)C(=O)N2CC)c2ccccc21` (stereo not given) it was 68.3%.
With `CSc1ccc(/C(=N/N=C(N)N)c2ccc(Cl)cc2)cc1`, the growth was -36.1% (active).
In the case of `CCSc1nc(NC)c2cc(-c3ccc(C(F)(F)F)cc3)ccc2n1` it was 110%.
With `CC1(C)CC[C@]23CC[C@]4(C)[C@H](CC[C@@H]5[C@@]6(C)CCCN(CO)C(C)(C)[C@@H]6CC[C@]54C)[C@H]2[C@H]1OC3`, the growth is 84.9%.
Consider `COc1ccc(CN(c2ccc(C)cc2)C2OC(=O)c3ccccc32)cc1OC` (stereo not given), for which the growth is 90.2%.
In the case of `O=C1c2cccnc2C(=O)c2c1c(C(=O)OCCc1ccccn1)c1ccccn21` it was -23% (active); in that of `O=C(CCc1nnc2sc(-c3ccc(Cl)cc3Cl)nn12)c1nc2ccccc2[nH]1`, -56.2% (active).
In the case of `Cc1cc(Nc2nc(-c3cccnc3)nc3ccccc23)n[nH]1`, the growth is 26.8%.
With `COc1ccc(-c2cnc(NC(=O)CCCCCCNC(=O)C(O)(O)C(F)(F)F)s2)cc1`, the growth was -33.6% (active).
In the case of `COc1ccc(C(=O)/C=C/C23c4ccccc4C(c4ccccc42)C2C(=O)NC(=O)C23)cc1` (stereo not given) it was 98.7%.
Take `CCn1cc(C(=O)O)c(=O)c2cc(F)c(N3CCN(CC(=O)Nc4ccc(/C(C)=N/OC)cc4)CC3)cc21`: the growth is 102%.
Turning to `COc1cc(/C=C/C(=O)c2ccc(Nc3nc(NCCO)nc(N4CCOCC4)n3)cc2)cc(OC)c1OC`, the growth is 2.9% (active).
Take `Cc1ccccc1NC(=O)N/C(N)=N/c1nc(C)c(C)s1`: the growth was -7.08% (active).
